{
  "source": "PubChem BioAssay AID652154",
  "about": "(Broad Institute, 2013)",
  "note": "Screen size: about 360,000 compounds; about 4,200 (1.2%) were called active.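 Rule for the calls: active = mean replicate inhibition at least 60% with every replicate also reaching 60%; inconclusive = only one of the two criteria is met; inactive = mean below 60% and not all replicates reaching 60%.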 Many of the other results were omitted from the sample, so actives are more common in it than they were.",
  "data": [
    {"experiment": "PAX8 transcriptional activity inhibition in RMG-I – RMG-I cells, luciferase, single concentration, primary screen (AID 652154);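 note: luciferase light reporting Pax8 driven TPO promoter activity; plate controls were median of neutral control wells for no effect and mitoxantrone controls for full effect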", "details": "RMG-I TPO-luciferase reporter, SteadyGlo, 24 h; at 12.6 µM; stronger effect = higher value", "values": [
      {"compound": "O=S(=O)([N-]c1nc2ccccc2nc1-[n+]1ccc(Cc2ccccc2)cc1)c1ccc(Br)s1", "inhibition": "70.9% (active)"},
      {"compound": "COc1ccccc1S(=O)(=O)N(C)C[C@H]1Oc2cc(C#CCC3CCCC3)ccc2S(=O)(=O)N([C@@H](C)CO)C[C@H]1C", "inhibition": "77.3% (active)"},
      {"compound": "COc1ccc(CN2[C@H](CO)[C@@H]3c4ccccc4N(C(=O)C4CC4)C[C@@H]32)cc1", "inhibition": "5.67% (inactive)"},
      {"compound": "COc1ccccc1/C=C1\\SC(=O)N(CCC(=O)N(C)C2CCS(=O)(=O)C2)C1=O", "note": "(stereo not given)", "inhibition": "-11.6% (inactive)"},
      {"compound": "COc1cccc(S(=O)(=O)N2CCCCN3[C@H](C2)[C@@H](c2ccc(C4=CCCCC4)cc2)[C@@H]3CO)c1", "inhibition": "12.7% (inactive)"},
      {"compound": "COc1ccc(C(=O)Nc2cccc(S(C)(=O)=O)c2)cc1", "inhibition": "-14.4% (inactive)"},
      {"compound": "O=C(NCC1CC1)[C@@H]1[C@@H](CO)[C@@H]2Cn3c(ccc(C4=CCCC4)c3=O)[C@H]1N2CCC(F)(F)F", "inhibition": "-4.22% (inactive)"},
      {"compound": "CO[C@@H]1CN(C)C(=O)c2cc(NC(=O)c3cnccn3)ccc2OC[C@@H](C)N(CC2CC2)C[C@H]1C", "inhibition": "6.97% (inactive)"},
      {"compound": "O=C(NC1CCC1)[C@@H]1[C@@H](CO)[C@@H]2Cn3c(ccc(/C=C/c4ccccc4)c3=O)[C@@H]2N1Cc1ccncc1", "inhibition": "7.46% (inactive)"},
      {"compound": "O=C(Nc1ccccn1)C1CCN(S(=O)(=O)c2ccccc2)CC1", "inhibition": "-150% (inactive)"},
      {"compound": "C[C@H](CO)N1C[C@H](C)[C@H](CN(C)Cc2ccc(Cl)c(Cl)c2)OCCCC[C@H](C)Oc2ccc(NC(=O)NC3CCCCC3)cc2C1=O", "inhibition": "92.7% (active)"},
      {"compound": "Cc1ccc(NC(=O)c2nc[nH]c2C(=O)N[C@@H](CCCCNC(=O)OC(C)(C)C)C(=O)OC(C)(C)C)cc1", "inhibition": "64% (active)"},
      {"compound": "CCCC#Cc1ccc2c(c1)O[C@H](CN(C)C(=O)CC)[C@@H](C)CN([C@H](C)CO)S2(=O)=O", "inhibition": "-14.1% (inactive)"},
      {"compound": "Cc1ccccc1S(=O)(=O)NCC[C@@H]1CC[C@H](NC(=O)C2CCC2)[C@@H](CO)O1", "inhibition": "6.58% (inactive)"},
      {"compound": "C=CCC[C@H](Cc1ccc(F)cc1)C(=O)OC[C@H](C)NC(=O)[C@H](CC=C)CC(=O)N(CCO)Cc1ccccc1", "inhibition": "23.7% (inactive)"},
      {"compound": "C/C(CC1CC(C)(C)OC1=O)=N/Nc1nc(-c2ccccc2)cs1", "note": "(stereo not given)", "inhibition": "19.2% (inactive)"},
      {"compound": "C[C@@H]1CN([C@@H](C)CO)C(=O)c2cc(-c3cncnc3)cnc2O[C@H]1CN(C)Cc1cncnc1", "inhibition": "-3.91% (inactive)"},
      {"compound": "C[C@H]1CCCCO[C@@H](CN(C)Cc2ccc(C(F)(F)F)cc2)[C@@H](C)CN([C@@H](C)CO)C(=O)c2cc(NC(=O)Nc3ccccc3)ccc2O1", "inhibition": "67.9% (active)"},
      {"compound": "C[C@@H]1CN([C@@H](C)CO)S(=O)(=O)c2ccc(/C=C/c3ccccc3)cc2O[C@H]1CN(C)Cc1ccccc1", "inhibition": "11.4% (inactive)"},
      {"compound": "O=C(C[C@@H]1C=C[C@@H](NC(=O)c2cccnc2)[C@H](CO)O1)NCc1ccncn1", "inhibition": "2.15% (inactive)"},
      {"compound": "CN(C)C(=O)c1ccc(-c2ccc([C@H]3[C@H](CO)N4C(=O)CN(C(=O)C5CCCC5)C[C@@H]34)cc2)cc1", "inhibition": "-16.1% (inactive)"},
      {"compound": "COc1cccc(S(=O)(=O)N[C@@H]2CC[C@H](CCNC(=O)Cc3ccncc3)O[C@@H]2CO)c1", "inhibition": "-23.7% (inactive)"},
      {"compound": "COCC#Cc1ccc2c(c1)O[C@@H](CN(C)Cc1cccnc1)[C@@H](C)CN([C@H](C)CO)S2(=O)=O", "inhibition": "-14.2% (inactive)"},
      {"compound": "COc1ccc(CNC(=O)COC(=O)C(CCSC)N2C(=O)c3ccccc3C2=O)cc1", "note": "(stereo not given)", "inhibition": "-2% (inactive)"},
      {"compound": "O=C(CN1CCOCC1)NCC[C@@H]1CC[C@@H](NC(=O)Nc2ccccc2)[C@H](CO)O1", "inhibition": "-2.03% (inactive)"},
      {"compound": "COCC(=O)N(C[C@H]1N[C@H](CO)[C@H]1c1ccc(C2=CCCCC2)cc1)C(C)C", "inhibition": "2.09% (inactive)"},
      {"compound": "Cc1ccc(S(=O)(=O)Nc2ccc3c(c2)C(=O)N([C@@H](C)CO)C[C@@H](C)[C@H](CN(C)Cc2ccc(Cl)c(Cl)c2)OCCCC[C@@H](C)O3)cc1", "inhibition": "75.8% (active)"},
      {"compound": "CC(=O)N1[C@@H](CO)[C@@H](c2ccccc2)[C@@H]1CN(C)C(=O)CN1CCOCC1", "inhibition": "12.7% (inactive)"},
      {"compound": "COC(=O)/C=C\\C(=O)Nc1cccc([N+](=O)[O-])c1", "inhibition": "87.5% (active)"},
      {"compound": "Cc1ccc(C)c(N2CCN(C(=O)CCCn3c(=O)c4cccn4c4cccnc43)CC2)c1", "inhibition": "13.6% (inactive)"},
      {"compound": "C[C@H](CO)N1C[C@H](C)[C@@H](CN(C)C(=O)Nc2ccnc(N3CCOCC3)c2)OCc2ccccc2-c2ccccc2C1=O", "inhibition": "-26.9% (inactive)"},
      {"compound": "CCCNC(=O)N1CC2(C1)[C@@H](c1ccccc1)[C@@H](CO)N2C(=O)CC1CC1", "inhibition": "-12.2% (inactive)"},
      {"compound": "COc1ccc(-c2nc3ccc(Br)cn3c2Cc2ccc(C)cc2)cc1OC", "inhibition": "-53.2% (inactive)"},
      {"compound": "CCNC(=O)Nc1ccc2c(c1)C(=O)N(C)[C@H]1CC[C@@H](CC(=O)N[C@H](C)c3ccccc3)O[C@@H]1CO2", "inhibition": "-19% (inactive)"},
      {"compound": "COc1ccc(C(C#N)=C2C=CC(=NO)c3ccccc32)cc1", "inhibition": "70.5% (active)"},
      {"compound": "O=c1ccn([C@@H]2O[C@H](CNS(=O)(=O)c3cc4ccccc4s3)[C@@H](O)[C@H]2O)c(=O)[nH]1", "inhibition": "78.9% (active)"},
      {"compound": "C[C@@H]1CN([C@H](C)CO)C(=O)c2c(c3ccccc3n2C)-c2ccccc2CO[C@H]1CN(C)S(=O)(=O)c1ccccc1F", "inhibition": "40.5% (inactive)"},
      {"compound": "O=C(NNc1ccccc1Cl)C(O)(c1cccc(C(F)(F)F)c1)c1cccc(C(F)(F)F)c1", "inhibition": "66.8% (active)"},
      {"compound": "Cc1noc(C)c1S(=O)(=O)Nc1ccc2c(c1)C(=O)N([C@H](C)CO)C[C@@H](C)[C@@H](CN(C)Cc1ccccc1)OCCCC[C@@H](C)O2", "inhibition": "15.9% (inactive)"},
      {"compound": "COc1ccc(S(=O)(=O)N2CCCCN3[C@@H](CO)[C@@H](c4ccc(C#CCC(C)C)cc4)[C@@H]3C2)cc1", "inhibition": "46.7% (inactive)"},
      {"compound": "COc1ccccc1NC(=O)N1[C@@H]2CNC[C@H]1C2c1ccc(-c2ccccc2C)cc1", "note": "(stereo not given in full)", "inhibition": "-13.6% (inactive)"},
      {"compound": "CNC[C@@H]1Oc2cc(C#CC3(O)CCCC3)ccc2S(=O)(=O)N([C@@H](C)CO)C[C@H]1C", "inhibition": "9.72% (inactive)"},
      {"compound": "C[C@@H]1CCCCO[C@H](CN(C)CC2CCCCC2)[C@H](C)CN([C@H](C)CO)C(=O)c2cc(NS(=O)(=O)c3ccc(F)cc3)ccc2O1", "inhibition": "53.6% (inactive)"},
      {"compound": "CC(C)NC(=O)N(C)C[C@@H]1Oc2ccc(N(C)C)cc2CC(=O)N([C@H](C)CO)C[C@@H]1C", "inhibition": "-4.65% (inactive)"},
      {"compound": "CCOc1ccc(C(CC(=O)O)n2cnnn2)cc1OC", "note": "(stereo not given)", "inhibition": "7.25% (inactive)"},
      {"compound": "CNC[C@H]1OCCCC[C@@H](C)Oc2ccc(NC(=O)c3ccncc3)cc2C(=O)N([C@H](C)CO)C[C@H]1C", "inhibition": "-8.2% (inactive)"},
      {"compound": "COc1ccccc1CNC(=O)C[C@H]1CC[C@@H](NC(=O)CN(C)C)[C@@H](CO)O1", "inhibition": "-11.2% (inactive)"},
      {"compound": "COc1ccc(-c2cc(C(=O)NCCCN3CCCC3=O)c3ccccc3n2)cc1OC", "inhibition": "2.26% (inactive)"},
      {"compound": "C[C@@H]1CN([C@H](C)CO)C(=O)c2cc(NC(=O)Nc3ccc4c(c3)OCO4)ccc2O[C@@H](C)CCCCO[C@@H]1CN(C)Cc1ccc2c(c1)OCO2", "inhibition": "25.2% (inactive)"},
      {"compound": "CN(C(=O)CCN1C(=O)/C(=C/c2ccccc2F)SC1=S)C1CCS(=O)(=O)C1", "note": "(stereo not given)", "inhibition": "74.1% (active)"},
      {"compound": "O=C(CCc1c[nH]c2ccccc12)NCCOc1ccccc1", "inhibition": "-5.95% (inactive)"},
      {"compound": "C[C@@H]1CCCCO[C@@H](CN(C)S(C)(=O)=O)[C@H](C)CN([C@@H](C)CO)C(=O)c2cc(NS(=O)(=O)c3ccc(F)cc3)ccc2O1", "inhibition": "6.52% (inactive)"},
      {"compound": "C[C@H]1CN([C@@H](C)CO)C(=O)c2cccc(NS(=O)(=O)c3ccc(Cl)cc3)c2O[C@H]1CN(C)Cc1ccc2c(c1)OCO2", "inhibition": "4.78% (inactive)"},
      {"compound": "COc1ccccc1NC(=O)N1C[C@H]2[C@@H](c3ccccc31)[C@@H](CO)N2C(=O)C1CCCC1", "inhibition": "14.9% (inactive)"},
      {"compound": "COc1ccc(NC(=O)Nc2ccc3c(c2)C(=O)N([C@H](C)CO)C[C@H](C)[C@@H](CN(C)C(=O)NC2CCCCC2)OCCCC[C@@H](C)O3)cc1", "inhibition": "19.9% (inactive)"},
      {"compound": "CCCNC(=O)N[C@@H]1CC[C@@H](CCn2cc(C3CC3)nn2)O[C@@H]1CO", "inhibition": "3.4% (inactive)"},
      {"compound": "C[C@@H]1CN([C@H](C)CO)C(=O)c2cc(NC(=O)CCCN(C)C)ccc2O[C@@H](C)CCCCO[C@H]1CN(C)CC1CCCCC1", "inhibition": "-3.49% (inactive)"},
      {"compound": "COc1ccc(NC(=O)Nc2ccc3c(c2)C(=O)N([C@@H](C)CO)C[C@H](C)[C@H](CN(C)Cc2ccc(C(F)(F)F)cc2)OCCCC[C@H](C)O3)cc1", "inhibition": "71.6% (active)"},
      {"compound": "COc1ccc(CN(C)C[C@H]2Oc3c(NS(=O)(=O)c4ccc(Cl)cc4)cccc3C(=O)N([C@H](C)CO)C[C@H]2C)cc1", "inhibition": "5.03% (inactive)"},
      {"compound": "COc1ccc(NC(=O)Nc2ccc3c(c2)[C@@H]2C[C@H](CC(=O)N[C@@H](C)c4ccccc4)O[C@@H](CO)[C@@H]2O3)cc1", "inhibition": "-20.1% (inactive)"},
      {"compound": "CC(C)NC(=O)Nc1ccc2c(c1)C(=O)N([C@H](C)CO)C[C@@H](C)[C@@H](CN(C)C(=O)c1ccncc1)OCCCC[C@H](C)O2", "inhibition": "1.42% (inactive)"},
      {"compound": "CC(C)CC1NC(=O)c2cc(Cl)ccc2-n2c1nc1ccccc1c2=O", "note": "(stereo not given)", "inhibition": "6.69% (inactive)"},
      {"compound": "O=C(Nc1cc(F)ccc1F)N[C@H]1CC[C@@H](CCn2cc(C3CCCC3)nn2)O[C@@H]1CO", "inhibition": "5.81% (inactive)"},
      {"compound": "C=CCC[C@H](Cc1ccc(F)cc1)C(=O)OC[C@@H](Cc1c[nH]c2ccccc12)NC(=O)[C@H](CC=C)CC(=O)N[C@H](CO)Cc1ccccc1", "inhibition": "75.3% (active)"},
      {"compound": "Cc1ccc(S(=O)(=O)N(C)C[C@H]2Oc3ccc(NS(=O)(=O)c4ccccc4)cc3CC(=O)N([C@@H](C)CO)C[C@H]2C)cc1", "inhibition": "-2.41% (inactive)"},
      {"compound": "OC[C@@H]1CN(Cc2cccs2)C[C@H](n2cnc3c(NC4CCCC4)ncnc32)O1", "inhibition": "-6.69% (inactive)"},
      {"compound": "C[C@@H]1CCCCO[C@@H](CN(C)Cc2ccc(Cl)c(Cl)c2)[C@H](C)CN([C@H](C)CO)C(=O)c2cc(NC(=O)Nc3ccc(F)cc3)ccc2O1", "inhibition": "102% (active)"},
      {"compound": "COCC(=O)N(C)C[C@@H]1Oc2cc(C#Cc3cccnc3)ccc2S(=O)(=O)N([C@H](C)CO)C[C@H]1C", "inhibition": "6.54% (inactive)"},
      {"compound": "COc1ccc(CNC(=O)CN2C(=O)c3ccccc3S2(=O)=O)cc1", "inhibition": "75.6% (active)"},
      {"compound": "C[C@@H]1CCCCO[C@H](CN(C)Cc2ccc(C(F)(F)F)cc2)[C@H](C)CN([C@H](C)CO)C(=O)c2cc(NC(=O)Nc3ccc(F)cc3)ccc2O1", "inhibition": "92.5% (active)"},
      {"compound": "CO[C@H]1CN(C)C(=O)c2ccc(NS(=O)(=O)c3cn(C)cn3)cc2OC[C@@H](C)N(CC2CC2)C[C@H]1C", "inhibition": "-11.1% (inactive)"},
      {"compound": "Cc1ccccc1-c1ccc([C@@H]2[C@H](CO)N3CCCCN(S(=O)(=O)c4ccc(F)cc4)C[C@@H]23)cc1", "inhibition": "-34.4% (inactive)"},
      {"compound": "COc1ccc(NC(=O)Nc2ccc3c(c2)C(=O)N([C@H](C)CO)C[C@H](C)[C@H](CN(C)S(=O)(=O)c2ccc(Cl)cc2)OCCCC[C@H](C)O3)cc1", "inhibition": "26.6% (inactive)"},
      {"compound": "CCCC#Cc1ccc2c(c1)O[C@@H](CN(C)C(=O)CC)[C@H](C)CN([C@H](C)CO)S2(=O)=O", "inhibition": "-8.15% (inactive)"},
      {"compound": "C[C@H]1CN([C@@H](C)CO)C(=O)c2cc(NC(=O)Nc3ccccc3)ccc2O[C@H]1CN(C)C(=O)Nc1ccc(F)cc1", "inhibition": "-5.44% (inactive)"}
    ]}
  ]
}
